Measurements published in the supplement of paper PMC6805474.

Tests used:
[1] = test system: Schistosoma mansoni schistosomula (NMRI); test: phenotypic severity score (0-4); higher = more antischistosomal effect, active = 2 or more; details: 10 µM
[2] = test system: Schistosoma mansoni schistosomula (Liberian); test: drug effect (1 - score/DMSO control score) (fraction); higher = more antischistosomal effect, active = 0.5 or more; extreme values may be limits of the assay; details: 10 µM
Outline: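 Drug effect was calculated by comparing the mean score of the test wells with the mean score of the DMSO wells, and any negative value was set to zero. Duplicate wells of 50 Liberian-strain S. mansoni schistosomula, mechanically transformed from cercariae and pre-incubated at least 12 h, received 10 µM compound in Medium 199 with 5% FCS at 37 °C, 5% CO2, with 0.1% DMSO in the comparison wells. Visual scoring at 10× took place at 24, 48 and 72 h on a quarter-point scale from 3 (normal) to 0 (dead), and a plate counted only if its DMSO wells averaged at least 2.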
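For phenotypic severity score (0-4) in this document: visual microscopic scoring of shape, motility and density changes versus 0.5% DMSO solvent controls, one point per descriptor, degeneracy or death scored 4, mean of duplicate wells.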

Cc1cc(NCCc2ccccc2)nc(NC(=N)Nc2ccc(Cl)cc2)n1
active: phenotypic severity score ([1]; 24 h) 4 | phenotypic severity score ([1]; 48 h) 4 | phenotypic severity score ([1]; 72 h) 4 | drug effect ([2]; 24 h) 1 | drug effect ([2]; 48 h) 1 | drug effect ([2]; 72 h) 1

Nc1nccc2ccc(Oc3ccncc3)cc12
inactive: phenotypic severity score ([1]; 24 h) 0 | phenotypic severity score ([1]; 48 h) 0 | phenotypic severity score ([1]; 72 h) 0 | drug effect ([2]; 24 h) 0.1 | drug effect ([2]; 48 h) 0.222 | drug effect ([2]; 72 h) 0.375

c1ccc(Oc2ccc(-c3cc(N4CCOCC4)[nH]n3)cc2)cc1
inactive: phenotypic severity score ([1]; 24 h) 0 | phenotypic severity score ([1]; 48 h) 0 | phenotypic severity score ([1]; 72 h) 0 | drug effect ([2]; 24 h) 0.15 | drug effect ([2]; 48 h) 0.297 | drug effect ([2]; 72 h) 0.152

COc1cc(CN2CCC3(C=Cc4ccccc43)CC2)cc2c1OCO2
inactive: phenotypic severity score ([1]; 24 h) 1 | phenotypic severity score ([1]; 48 h) 1 | phenotypic severity score ([1]; 72 h) 0 | drug effect ([2]; 24 h) 0.1 | drug effect ([2]; 48 h) 0.135 | drug effect ([2]; 72 h) 0.273

Cc1ccc(Oc2ccc(NC(=O)CNc3ccccc3N3CCCC3=O)cc2)cc1
inactive: phenotypic severity score ([1]; 72 h) 0 | drug effect ([2]; 24 h) 0.2 | drug effect ([2]; 48 h) 0.333
active: phenotypic severity score ([1]; 24 h) 2 | phenotypic severity score ([1]; 48 h) 2 | drug effect ([2]; 72 h) 0.556

Cc1ccc2[nH]c3c(NCCN(C)C)ncnc3c2c1
inactive: phenotypic severity score ([1]; 24 h) 1 | phenotypic severity score ([1]; 48 h) 0 | phenotypic severity score ([1]; 72 h) 1 | drug effect ([2]; 24 h) 0.25 | drug effect ([2]; 48 h) 0.222 | drug effect ([2]; 72 h) 0.333

O[C@@H](c1cc(C(F)(F)F)nc2c(C(F)(F)F)cccc12)[C@H]1CCCCN1
active: phenotypic severity score ([1]; 24 h) 4 | phenotypic severity score ([1]; 48 h) 4 | phenotypic severity score ([1]; 72 h) 4 | drug effect ([2]; 24 h) 0.955 | drug effect ([2]; 48 h) 1 | drug effect ([2]; 72 h) 1

Cc1cc(Cl)c(S(=O)(=O)N2CCCC2)cc1OCC(=O)NC1CCCCC1
inactive: phenotypic severity score ([1]; 24 h) 0 | phenotypic severity score ([1]; 48 h) 0 | phenotypic severity score ([1]; 72 h) 0 | drug effect ([2]; 24 h) 0.1 | drug effect ([2]; 48 h) 0.189 | drug effect ([2]; 72 h) 0.212

Nc1ccc(C(=O)Nc2ccc(-c3nc4ccccc4o3)cc2)cc1
inactive: phenotypic severity score ([1]; 24 h) 0 | phenotypic severity score ([1]; 48 h) 0 | phenotypic severity score ([1]; 72 h) 0 | drug effect ([2]; 24 h) 0.0909 | drug effect ([2]; 48 h) 0.05 | drug effect ([2]; 72 h) 0.211

COc1ccc(C2=NN(C3CCCCCC3)C(=O)C2(C)C)cc1OCCCCOc1ccc(-c2nn[nH]n2)cc1
inactive: phenotypic severity score ([1]; 24 h) 1 | phenotypic severity score ([1]; 48 h) 0 | phenotypic severity score ([1]; 72 h) 0 | drug effect ([2]; 24 h) 0.182 | drug effect ([2]; 48 h) 0.2 | drug effect ([2]; 72 h) 0.127

CCN(CC)CCCCCCNc1cc(OC)cc2c(C)ccnc12
inactive: phenotypic severity score ([1]; 24 h) 0 | phenotypic severity score ([1]; 48 h) 0 | phenotypic severity score ([1]; 72 h) 0 | drug effect ([2]; 24 h) 0.1 | drug effect ([2]; 48 h) 0.135 | drug effect ([2]; 72 h) 0.167

COc1ccc2nc(C)cc(OCC(=O)Nc3ccccc3OC)c2c1
inactive: phenotypic severity score ([1]; 24 h) 0 | phenotypic severity score ([1]; 48 h) 0 | phenotypic severity score ([1]; 72 h) 0 | drug effect ([2]; 24 h) 0.2 | drug effect ([2]; 48 h) 0.278 | drug effect ([2]; 72 h) 0.25

Cc1cc2nc(NC(=O)C(C)(C)C)nc(Cl)c2n1Cc1ccc(Cl)cc1
inactive: phenotypic severity score ([1]; 24 h) 0 | phenotypic severity score ([1]; 48 h) 0 | phenotypic severity score ([1]; 72 h) 0 | drug effect ([2]; 24 h) 0.136 | drug effect ([2]; 48 h) 0.4 | drug effect ([2]; 72 h) 0.345

Cc1cccc(Cn2ccc(NC(=O)c3ccc4c(c3)OCO4)n2)c1
inactive: phenotypic severity score ([1]; 24 h) 0 | phenotypic severity score ([1]; 48 h) 0 | phenotypic severity score ([1]; 72 h) 0 | drug effect ([2]; 24 h) 0.0556 | drug effect ([2]; 48 h) 0.125 | drug effect ([2]; 72 h) < 0

CCn1cnc2c(Nc3cc(F)cc(F)c3)nc(C#N)nc21
inactive: drug effect ([2]; 24 h) 0.351
active: phenotypic severity score ([1]; 24 h) 4 | phenotypic severity score ([1]; 48 h) 4 | phenotypic severity score ([1]; 72 h) 4 | drug effect ([2]; 48 h) 0.889 | drug effect ([2]; 72 h) 0.75

COc1cccc(CC(=O)N2CCC(n3c(C)nc4ccc(F)cc43)CC2)c1
inactive: phenotypic severity score ([1]; 24 h) 1 | phenotypic severity score ([1]; 48 h) 1 | phenotypic severity score ([1]; 72 h) 1 | drug effect ([2]; 24 h) 0.1 | drug effect ([2]; 48 h) 0.405 | drug effect ([2]; 72 h) 0.394

CCc1nc2ccc(Cl)cn2c1C(=O)NCc1ccc(N2CCC(c3ccc(OC(F)(F)F)cc3)CC2)cc1
inactive: phenotypic severity score ([1]; 24 h) 1 | phenotypic severity score ([1]; 48 h) 0 | phenotypic severity score ([1]; 72 h) 0 | drug effect ([2]; 24 h) 0.105 | drug effect ([2]; 48 h) 0.0556 | drug effect ([2]; 72 h) < 0

N=C(N)c1ccc(-c2cc(-c3ccccc3)on2)cc1
inactive: phenotypic severity score ([1]; 48 h) 1 | phenotypic severity score ([1]; 72 h) 0 | drug effect ([2]; 24 h) 0.182 | drug effect ([2]; 72 h) 0.455
active: phenotypic severity score ([1]; 24 h) 2 | drug effect ([2]; 48 h) 0.65

Cc1cc(C)cc(COc2ccc3c(C)c(CCC(=O)O)c(=O)oc3c2C)c1
inactive: phenotypic severity score ([1]; 24 h) 1 | phenotypic severity score ([1]; 48 h) 1 | phenotypic severity score ([1]; 72 h) 0 | drug effect ([2]; 24 h) 0.136 | drug effect ([2]; 48 h) 0.2 | drug effect ([2]; 72 h) 0.127

Cc1ccccc1CN1CCC(O)(c2ccc(Cl)c(C(F)(F)F)c2)CC1
active: phenotypic severity score ([1]; 24 h) 2
inactive: phenotypic severity score ([1]; 48 h) 0 | phenotypic severity score ([1]; 72 h) 1 | drug effect ([2]; 24 h) 0.1 | drug effect ([2]; 48 h) 0.0556 | drug effect ([2]; 72 h) 0.188

Cc1ccc(-c2cc(C(=O)Nc3cccnc3)c3cc(Br)ccc3n2)cc1
inactive: phenotypic severity score ([1]; 48 h) 1 | phenotypic severity score ([1]; 72 h) 0
active: phenotypic severity score ([1]; 24 h) 2 | drug effect ([2]; 24 h) 0.5 | drug effect ([2]; 48 h) 0.667 | drug effect ([2]; 72 h) 1

Cc1cc(OCC(=O)NCc2ccccc2)c2cc(Br)ccc2n1
inactive: phenotypic severity score ([1]; 24 h) 0 | phenotypic severity score ([1]; 48 h) 0 | phenotypic severity score ([1]; 72 h) 0 | drug effect ([2]; 24 h) 0.1 | drug effect ([2]; 48 h) 0.0556 | drug effect ([2]; 72 h) 0.0625
